Test results taken from PubChem BioAssay.
Active and inactive are the calls of the source. Unless noted, no rule for the calls is given here.

Legend:
[1] = compound effects on lung adenocarcinoma cell viability – A549, calcein-AM fluorescence, 48 h, basal, profiling panel (AID 1162); details: higher = more signal; also: test concentration not given here
[2] = compound effects on differentiated 3T3-L1 adipocyte viability – cell-based, 3T3-L1 adipocytes, calcein-AM fluorescence, 48 h, basal, profiling panel (AID 1163); details: 3T3-L1 adipocytes viability, higher = more signal; also: test concentration not given here
[3] = compound effects on hepatocellular carcinoma cell viability – HepG2, calcein-AM fluorescence, 48 h, basal, profiling panel (AID 1164); details: higher = more signal; also: test concentration not given here
[4] = compound effects on multiple myeloma cell viability – MM1S, calcein-AM fluorescence, 48 h, basal, profiling panel (AID 1165); details: higher = more signal;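 also: viability of MM1S multiple myeloma cells under basal unstimulated conditions; test concentration not given here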
[5] = calcein-AM signal in unstimulated myeloma cells – cell-based, calcein-AM fluorescence, 48 h, PK04 Diversity Set, profiling panel (AID 1166); details: RPMI8226 myeloma viability, higher = more signal;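 also: cells grown under basal conditions without added stimulus; test concentration not given here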
[6] = JC-1 mitochondrial signal, unstimulated HepG2 cells – cell-based, JC-1 fluorescence, 24 h, 100 nL compound, profiling panel (AID 1167); details: HepG2 mitochondrial potential, higher = more signal; also: test concentration not given here
[7] = JC-1 mitochondrial signal, unstimulated adipocytes – cell-based, JC-1 fluorescence, 3T3-L1 adipocytes, 24 h, 100 nL compound, profiling panel (AID 1168); details: JC-1 mitochondrial fluorescence, higher = more signal, called active from +8 up or from −8 down; also: test concentration not given here
[8] = JC-1 mitochondrial signal, unstimulated myeloma cells – cell-based, JC-1 fluorescence, RPMI8226, 24 h, 100 nL compound, profiling panel (AID 1169); details: JC-1 mitochondrial potential fluorescence, higher = more signal; also: test concentration not given here
[9] = JC-1 mitochondrial signal, unstimulated MM1S myeloma – cell-based, JC-1 fluorescence, 24 h, 100 nL compound, profiling panel (AID 1170); details: MM1S mitochondrial potential, higher = more signal; also: test concentration not given here
[10] = resazurin metabolic signal in A549 cells – cell-based, resazurin fluorescence, 24 h, PK04 Diversity Set, profiling panel (AID 1171); details: A549 viability, higher = more signal, called active from +8 up or from −8 down; also: test concentration not given here
[11] = resazurin metabolic signal in HepG2 cells – cell-based, resazurin fluorescence, 24 h, PK04 Diversity Set, profiling panel (AID 1172); details: HepG2 viability, higher = more signal; also: test concentration not given here
[12] = budding yeast growth changes without added modifier – OD600, strain BY4716, 24 h, basal condition, primary screen (AID 1173); details: S. cerevisiae BY4716 growth, OD600, 24 h; higher = more signal, called active from +8 up or from −8 down
[13] = viability profiling in MM1S myeloma cells – cell-based, resazurin fluorescence, basal, 24 h, PK04 Diversity Set, profiling panel (AID 1174); details: higher = more signal, called active from +8 up or from −8 down; also: test concentration not given here
[14] = target: Dihydroorotate dehydrogenase (quinone), mitochondrial (Plasmodium falciparum (isolate 3D7)) (UniProt Q08210); experiment: inhibition of P. falciparum DHODH – biochemical, C-terminal His tag, absorbance 600 nm, primary screen (AID 1175); details: PfDHODH enzyme, DCIP absorbance 600 nm; higher = more signal, called active from +8 up or from −8 down;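 also: recombinant parasite enzyme with a five histidine tag at its C terminus; test concentration not given here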
Chain of Dihydroorotate dehydrogenase (quinone), mitochondrial (Plasmodium falciparum (isolate 3D7)) (Q08210 whole entry, looked up): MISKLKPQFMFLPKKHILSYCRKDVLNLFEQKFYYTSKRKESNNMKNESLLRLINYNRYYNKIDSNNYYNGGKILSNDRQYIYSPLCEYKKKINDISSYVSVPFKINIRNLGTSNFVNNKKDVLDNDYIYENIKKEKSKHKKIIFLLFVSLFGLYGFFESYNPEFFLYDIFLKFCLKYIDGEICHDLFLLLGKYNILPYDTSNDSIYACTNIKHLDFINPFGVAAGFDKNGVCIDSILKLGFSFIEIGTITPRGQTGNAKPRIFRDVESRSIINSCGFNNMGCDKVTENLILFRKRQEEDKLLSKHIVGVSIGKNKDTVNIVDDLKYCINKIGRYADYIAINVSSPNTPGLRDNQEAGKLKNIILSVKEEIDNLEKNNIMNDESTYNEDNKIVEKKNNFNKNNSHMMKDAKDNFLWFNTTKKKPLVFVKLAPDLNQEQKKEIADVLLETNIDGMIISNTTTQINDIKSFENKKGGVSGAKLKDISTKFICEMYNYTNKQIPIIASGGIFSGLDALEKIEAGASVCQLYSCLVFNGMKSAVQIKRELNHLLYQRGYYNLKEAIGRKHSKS

[15] = inhibition of PAO1 biofilm formation – strain PAO1, LB-PBS medium, absorbance 600 nm, primary screen (AID 1176); also: test concentration not given here; details: P. aeruginosa PAO1 growth/biofilm, A600, 12 h; higher = more signal
[16] = growth modulation of vineyard yeast isolate – strain RM11-1a, OD600, basal, 24 h, primary screen (AID 1177);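 also: cultures grown under basal conditions with no added stressor; test concentration not given here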; details: S. cerevisiae RM11-1a growth, OD600, 24 h; higher = more signal, called active from +8 up or from −8 down
[17] = growth of efflux-deficient E. coli DRC39 – strain DRC39, OD650, 24 h, E. coli filamentation inducers, primary screen (AID 1178);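 also: growth measured as culture turbidity by optical density at 650 nm; test concentration not given here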; details: E. coli DRC39 acrAB, higher = more signal, called active from +8 up or from −8 down
[18] = growth of efflux-deficient E. coli DRC39 – strain DRC39, OD650, 48 h, E. coli filamentation inducers, primary screen (AID 1179);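 also: screen aims at cell division blockers that make cells filament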; details: E. coli DRC39 delta-acrAB growth, higher = more signal, called active from +8 up or from −8 down
[19] = viability profiling in RPMI8226 myeloma cells – cell-based, resazurin fluorescence, basal, 24 h, PK04 Diversity Set, profiling panel (AID 1180); details: higher = more signal;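 also: RPMI8826 multiple myeloma cell line at 5000 cells per well; test concentration not given here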
[20] = target: E3 ubiquitin-protein ligase XIAP (Homo sapiens) (UniProt P98170); experiment: small molecules binding XIAP protein – biophysical, small-molecule microarray, fluorescence 635 nm, primary screen (AID 1181); details: higher = more signal;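 also: score merges 667 nm emission and signal to noise over triplicate slides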
Chain of E3 ubiquitin-protein ligase XIAP (Homo sapiens) (P98170 whole entry, looked up): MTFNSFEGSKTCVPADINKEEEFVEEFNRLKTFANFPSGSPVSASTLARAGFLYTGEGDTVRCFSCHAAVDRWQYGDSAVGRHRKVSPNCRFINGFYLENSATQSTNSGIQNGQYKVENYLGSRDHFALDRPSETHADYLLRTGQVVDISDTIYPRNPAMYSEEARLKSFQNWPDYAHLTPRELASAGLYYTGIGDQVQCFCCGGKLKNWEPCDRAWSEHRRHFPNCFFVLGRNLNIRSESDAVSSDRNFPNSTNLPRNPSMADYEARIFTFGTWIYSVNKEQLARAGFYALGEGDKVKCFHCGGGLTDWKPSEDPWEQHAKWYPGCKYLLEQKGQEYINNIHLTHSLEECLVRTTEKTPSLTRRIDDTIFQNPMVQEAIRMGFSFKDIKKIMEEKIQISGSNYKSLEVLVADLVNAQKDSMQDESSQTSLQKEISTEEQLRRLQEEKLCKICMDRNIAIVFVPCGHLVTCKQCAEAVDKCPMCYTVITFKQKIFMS

| Compound | z-score [1] | z-score [2] | z-score [3] | z-score [4] | z-score [5] | z-score [6] | z-score [7] | z-score [8] | z-score [9] | z-score [10] | z-score [11] | z-score [12] | z-score [13] | composite z-score [14] | z-score [15] | z-score [16] | z-score [17] | z-score [18] | z-score [19] | composite z-score [20] |
| --- | --- | --- | --- | --- | --- | --- | --- | --- | --- | --- | --- | --- | --- | --- | --- | --- | --- | --- | --- | --- |
| [N-]=[N+]=Nc1ccccc1C[C@]1(C(=O)NCc2ccccc2)N=C(c2ccc(OCCCO)cc2)O[C@H]1c1ccccc1 | -1.66 | -0.651 | -1.14 | -2.41 | -2.86 | 1.88 | -0.095 (inactive) | -1.13 | -1.73 | -0.395 (inactive) | -0.328 | 1.41 (inactive) | -1.73 (inactive) | 1.18 (inactive) | 0.811 (inactive) | 3.08 (inactive) | 0.515 (inactive) | -0.0745 (inactive) | -1.84 | 0.0378 |
| CC(C)N1C(=O)[C@@]2(c3ccc([N+](=O)[O-])cc3)CC(=O)N(C3CCCCC3)[C@@H]2c2ccc(CO)cc21 | -0.0841 | -0.0435 | -0.647 | -0.331 | 0.311 | -0.0357 | -0.14 (inactive) | -0.0593 | -0.843 | 2.09 (inactive) | 1.86 | 0.833 (inactive) | 0.927 (inactive) | -13.8 (active) | -0.0065 (inactive) | -0.466 (inactive) | 0.026 (inactive) | -0.303 (inactive) | 0.833 | 0.0037 |
| O=c1cccc(-c2cccc(Cl)c2)o1 | -1.09 | -0.164 | -0.0227 | -0.345 | -0.895 | -0.687 | 0.308 (inactive) | 0.86 | -0.024 | 0.0053 (inactive) | -0.381 | -8.75 (active) | 0.149 (inactive) | -0.0422 (inactive) | -0.377 (inactive) | -0.401 (inactive) | 0.304 (inactive) | -0.326 (inactive) | -0.4 | -0.0052 |
| COC(=O)[C@@]1(Cc2ccccc2)[C@H]2c3cc(C(=O)N4CCCC4)n(Cc4cc(F)cc5c4OCOC5)c3C[C@H]2CN1C(=O)c1ccccc1 | -0.927 | -0.888 | 0.162 | 0.464 | -0.0133 | 3.48 | 0.0248 (inactive) | -0.0359 | -0.977 | -0.522 (inactive) | -0.0185 | 0.978 (inactive) | -0.523 (inactive) | -0.354 (inactive) | 0.122 (inactive) | -0.0989 (inactive) | -0.599 (inactive) | -0.37 (inactive) | -0.312 | 0.392 |
| O=C1NC(=O)C2C1C=CC(C(O)c1ccc(Br)cc1)N2Nc1ccccn1 (stereo not given) | 0.636 | 0.805 | 0.909 | -0.0483 | -0.767 | -0.169 | 0.195 (inactive) | 0.698 | -0.273 | -1.58 (inactive) | -0.917 | 0.154 (inactive) | -0.817 (inactive) | -0.347 (inactive) | 1.45 (inactive) | -1.44 (inactive) | 0.421 (inactive) | 0.956 (inactive) | -0.913 | 0.367 |
| COC(=O)[C@]1(CCS(=O)(=O)c2ccccc2)N=C(c2ccc(OCCCO)cc2)O[C@@H]1c1ccccc1CN=[N+]=[N-] | -2.82 | 0.65 | -2.94 | -3.4 | -3.15 | -1.05 | -1.02 (inactive) | -1.08 | -1.88 | -4.11 (inactive) | -1.71 | 1.69 (inactive) | -4.25 (inactive) | 1.09 (inactive) | 1.32 (inactive) | 1.91 (inactive) | 0.153 (inactive) | -1.14 (inactive) | -3.68 | -0.0062 |
| CO[C@H]1O[C@H](CO)[C@@H](OC(=O)c2ccc(Br)cc2)[C@@H]2OC(=O)[C@@H](Cc3ccc4ccccc4c3)C/C=C/C[C@H](Cc3ccc4ccccc4c3)C(=O)O[C@@H]12 | 1.12 | 1.26 | 0.564 | -0.0385 | -0.21 | -0.122 | 0.497 (inactive) | -0.299 | -0.179 | -1.41 (inactive) | -0.213 | -1.23 (inactive) | -0.612 (inactive) | -1.92 (inactive) | -0.649 (inactive) | -1.34 (inactive) | 0.738 (inactive) | 1.03 (inactive) | 0.402 | 0.0848 |
| C=CCOC(=O)[C@H]1[C@@H]2C(=O)O[C@@H](c3ccccc3)[C@@H](c3ccccc3)N2[C@@H](c2ccc(OCCOC(=O)[C@H]3C[C@H]4C(=O)N[C@@H](Cc5ccccc5)C(=O)N4[C@H]3c3cccc(OCCO)c3)cc2)[C@]12C(=O)Nc1ccc(I)cc12 | -0.894 | -0.532 | 0.933 | -0.234 | -0.766 | -1.54 | -0.346 (inactive) | -0.713 | -1.41 | -0.461 (inactive) | 0.169 | 1.42 (inactive) | -0.446 (inactive) | 0.64 (inactive) | 2.17 (inactive) | 1.04 (inactive) | -0.0281 (inactive) | 0.0436 (inactive) | 0.0282 | -0.105 |
| COc1ccc([Si](C)(C)[C@H]2[C@H](CCO)O[C@@]3(C(=O)N(Cc4cccc(N5CCCCC5=O)c4)c4ccccc43)[C@@H]2C)cc1 | -1.38 | -0.865 | -4.36 | -2.73 | -4.35 | -1.59 | 0.0395 (inactive) | -1.1 | -2.09 | -2.95 (inactive) | -4.02 | -0.732 (inactive) | -7.24 (inactive) | -2.94 (inactive) | 0.969 (inactive) | 4.44 (inactive) | 1.83 (inactive) | 1.26 (inactive) | -4.57 | -0.031 |
